An excerpt weighted towards active compounds, which were near 12% of everything screened.
HP1b chromo inh: HP1-beta chromodomain-methylated histone interaction inhibition; 390,000 compounds, 0.56% hits; AID 540317; AlphaScreen HP1-beta / biotin-H3K9me3 peptide binding; P83916; Potency, µM (doses to about 114 µM), most hits filed as inhibitors; note: nearly all actives have a fitted effect of over 70% in size
Target sequence (P83916 whole entry, looked up): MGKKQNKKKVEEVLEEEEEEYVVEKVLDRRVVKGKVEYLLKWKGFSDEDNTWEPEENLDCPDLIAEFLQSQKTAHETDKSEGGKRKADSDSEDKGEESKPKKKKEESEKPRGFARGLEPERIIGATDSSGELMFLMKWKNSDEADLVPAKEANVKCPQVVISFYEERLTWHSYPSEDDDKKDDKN
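AlphaScreen: HP1-beta (50 nM) preformed 30 min with biotin-H3(1-18)K9me3 peptide (50 nM) in PBS pH 7.4, 0.01% Tween-20. Compound added for 30 min at RT, then streptavidin donor/nickel chelate acceptor beads (10 ug/mL) for 30 min.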
G9a inh: blocks human histone lysine methyltransferase G9a | Q96KQ7 | G9a H3K9 monomethylation, AlphaScreen, 2 h | Potency, µM (doses to about 102 µM), actives largely listed as inhibitors | 350,000 compounds, 8.8% hits | AID 504332; note: nearly all actives have a fitted effect of over 75% in size
Target sequence (Q96KQ7 913-1193 limits assumed): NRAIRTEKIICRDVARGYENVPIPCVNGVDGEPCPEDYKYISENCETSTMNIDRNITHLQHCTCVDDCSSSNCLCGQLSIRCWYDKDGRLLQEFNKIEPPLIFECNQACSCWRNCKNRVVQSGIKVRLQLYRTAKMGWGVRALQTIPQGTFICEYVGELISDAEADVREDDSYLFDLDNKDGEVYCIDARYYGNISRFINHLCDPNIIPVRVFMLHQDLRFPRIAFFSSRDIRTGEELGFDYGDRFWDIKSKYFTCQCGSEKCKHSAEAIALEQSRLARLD
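Using a bead-based AlphaScreen, monomethylated H3K9 product from 2 h room-temperature reactions (G9a 20 nM, peptide 500 nM, SAM 20 uM) was detected with 0.5 ug/mL rabbit anti-H3K9me1 antibody.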
L3MBTL1 inh: L3MBTL1 (human) inhibition. Q9Y468. AlphaScreen L3MBTL1–H3K9me1 peptide binding. Potency, µM (doses to about 57.1 µM), actives largely listed as inhibitors. 230,000 compounds, 0.66% hits. AID 485360; note: nearly all actives have a fitted effect of over 60% in size
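Read-out is AlphaScreen signal from streptavidin donor and nickel chelate acceptor beads (10 ug/mL final each) bridging L3MBTL1 (50 nM) and biotinylated K9-monomethylated H3(1-15) peptide (75 nM), after 30 min compound exposure at room temperature.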
JMJD2A Tudor inh: inhibitors of human JMJD2A Tudor domain; O75164; AlphaScreen JMJD2A-Tudor / H3K4me3 peptide binding; Potency, µM (highest dose often 114 µM), actives largely listed as inhibitors; 390,000 compounds, 4.4% hits; AID 504339; note: nearly all actives have a fitted effect of over 50% in size
BAZ2B inh: inhibitors of human BAZ2B bromodomain; Q9UIF8; AlphaScreen BAZ2B-H3K14Ac peptide displacement; Potency, µM (highest dose often 114 µM), hits mostly inhibitors; 360,000 compounds, 4.4% hits; note: nearly all actives have a fitted effect of over 60% in size
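Protein-peptide AlphaScreen: BAZ2B 50 nM, b-H3K14Ac 50 nM, 1x PBS pH 7.4 + 0.01% Tween-20. Preincubation 30 min RT; cpd 30 min RT (top 110 uM); beads 20 min RT, light-protected.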
Sfp inh: Sfp phosphopantetheinyl transferase inhibition | AID 1490 | 310,000 compounds, 3.5% hits | Q9F4F7 | Biochemical Sfp PPTase activity, qHTS | Potency, µM, usual class: inhibitors;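 note: the enzyme is Sfp with the accession as filed and its product quenches rhodamine fluorescence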
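Fluorescence-quenching assay: 15 nM Sfp-PPTase preincubated 15 min at room temperature with compound, then 5 uM rhodamine-CoA and 12.5 uM BHQ-2-labelled YbbR peptide added. Fluorescence (ex 525/em 598 nm) read at start and after 30 min; difference gives rate.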
Each line names hits and unclear results; the compound was inactive in the other large screens. Calls come from the whole dose curve; as a rule, active = well fitted curve in the direction sought with a large enough effect; inconclusive = small, poorly fitted or top-dose-only effect, or another doubt; inactive = no such curve, though single readings can be large; an effect the other way counts as inactive or inconclusive.

Cc1ccc(C2=Nc3ccccc3SC(c3cccc([N+](=O)[O-])c3)C2)cc1 (stereo not given)	G9a inh 44.7µM, JMJD2A Tudor inh inconclusive, BAZ2B inh 22.4µM, Sfp inh 8.91µM
CCc1nc(SCC(=O)Nc2ccc(C(=O)O)cc2)n[nH]1	G9a inh 45µM (no result: L3MBTL1 inh)
CC(C)[C@H](NC(=O)c1ccco1)C(=O)NCc1ccccc1	none (no result: L3MBTL1 inh)
O=C(CNC(=O)N1CC(=O)Nc2ccccc21)NCc1ccc(Cl)cc1	BAZ2B inh 79.4µM (no result: G9a inh, L3MBTL1 inh)
O=C(c1ccccc1)c1ccccc1	none
CCOC(=O)COc1ccc(C2C(C(=O)OC)=C(C)NC3=C2C(=O)c2ccccc23)cc1Cl (stereo not given)	HP1b chromo inh inconclusive, JMJD2A Tudor inh 18µM (no result: L3MBTL1 inh, Sfp inh)
Cc1cccc(N(C)C(=O)CCS(=O)(=O)c2cccc3nonc23)c1	none (no result: L3MBTL1 inh)
Cn1nnc2c(NCc3c(F)cccc3F)ncnc21	none (no result: L3MBTL1 inh, Sfp inh)
Cn1c(=O)[nH]c(=O)c2[nH]c(CN3CCN(C(=O)c4ccco4)CC3)nc21	G9a inh inconclusive, JMJD2A Tudor inh 3.2µM
N=c1ccn2c(n1)OC1C(O)[C@@H](CO)O[C@H]12 (stereo not given in full)	none (no result: G9a inh, L3MBTL1 inh, BAZ2B inh, Sfp inh)
Cc1ccc(C)c(OCc2cc(C(=O)N3CCOCC3)no2)c1	JMJD2A Tudor inh inconclusive (no result: L3MBTL1 inh)
Cc1ncsc1CCC(=O)N1CCCC(Nc2ccc(C(C)C)cc2)C1 (stereo not given)	G9a inh 50µM (no result: L3MBTL1 inh)
CCn1cc(CN2CCCC(CNC(=O)COc3ccccc3OC)C2)c(C)n1 (stereo not given)	none (no result: G9a inh, L3MBTL1 inh)
Cc1[nH]c(=S)c(C#N)c(C)c1CCC#N	G9a inh 2.8µM, JMJD2A Tudor inh 20µM, Sfp inh 18µM (no result: L3MBTL1 inh)
Cc1occc1-c1nnc(SCC(=O)c2ccc(Cl)cc2)n1CC1CCCO1 (stereo not given)	BAZ2B inh inconclusive
Nc1ccc2ncccc2c1N	BAZ2B inh inconclusive, Sfp inh 6.31µM
Cc1ccc(C)c(N2CCN(C(=O)CCc3c(C)nn(-c4ccc(N5CCCC5)nn4)c3C)CC2)c1	none (no result: L3MBTL1 inh, Sfp inh)
COc1ccc(O)c(C(=O)c2cnc3c(c2)CN(C)C(=O)N3)c1	none
COc1ccc(CNC(=O)Cn2c(=O)nc(-c3ccccc3F)c3cc(Cl)ccc32)cc1	none (no result: L3MBTL1 inh, Sfp inh)
COc1ccccc1NS(=O)(=O)c1ccc(NC(C)=O)cc1	none
COCCCn1c(=O)/c(=C\c2cccc(OC)c2OC)s/c1=C(/C#N)C(=O)Nc1ccc(C(=O)O)cc1	BAZ2B inh 45µM
O=C(CSc1nnc2c(n1)[nH]c1ccccc12)OCc1ccccc1	none
COc1cc(C)ccc1OCc1cc(C(=O)N2CCCCCC2)no1	JMJD2A Tudor inh 16µM (no result: G9a inh, L3MBTL1 inh)
CCNS(=O)(=O)c1ccc(NC(=S)NCc2ccco2)cc1	G9a inh 14µM
Cc1cc(-c2cccs2)c(C#N)c(=S)[nH]1	G9a inh 1.6µM, JMJD2A Tudor inh 7.9µM, Sfp inh 20µM
COc1ccc(C2C(C#N)=C(N)Oc3c2c(-c2ccccc2)nn3-c2ccccc2)c(OC)c1OC (stereo not given)	HP1b chromo inh inconclusive, G9a inh 50µM, JMJD2A Tudor inh inconclusive, BAZ2B inh 25µM
CC12CCC(=O)N1C(C(=O)NNC(=O)c1ccccc1)CS2 (stereo not given)	none (no result: Sfp inh)
Cc1cccc(Nc2nnc(-c3ccc(C)c(S(=O)(=O)NCC4CCCO4)c3)c3ccccc23)c1 (stereo not given)	none (no result: L3MBTL1 inh, Sfp inh)
CCOc1ccc(-c2nc(C#N)c(N3CCCCCC3)o2)cc1	HP1b chromo inh inconclusive, G9a inh 7.94µM, JMJD2A Tudor inh 35.5µM, BAZ2B inh 11.2µM, Sfp inh inconclusive
CCn1cc(C(=O)N2CCN(c3cccc(C)c3)C(C)C2)c(=O)c2cc(S(=O)(=O)N3CCOCC3)ccc21 (stereo not given)	none (no result: L3MBTL1 inh, BAZ2B inh, Sfp inh)
O=C(c1cccc(S(=O)(=O)N2CCOCC2)c1)N1CCCC(C(F)(F)F)C1 (stereo not given)	none (no result: Sfp inh)
C=CCOc1ccc(CNc2nn[nH]n2)cc1OC	JMJD2A Tudor inh inconclusive (no result: L3MBTL1 inh)
Cc1ccc(N2C(=O)CC(Sc3nc4ccccc4o3)C2=O)cc1Cl (stereo not given)	G9a inh 11.2µM, JMJD2A Tudor inh inconclusive, Sfp inh 50.1µM
COc1ccc2cc3c(N)c(C(=O)N4CCCC4)sc3nc2c1	G9a inh inconclusive, JMJD2A Tudor inh inconclusive, BAZ2B inh inconclusive (no result: L3MBTL1 inh)
Cc1cc(C)c(NC(=O)CSc2nnc(Cc3cccn3C)n2-c2ccc(F)cc2)c(C)c1	G9a inh 44.7µM, JMJD2A Tudor inh inconclusive, BAZ2B inh inconclusive, Sfp inh 50.1µM
CCN1C(=O)[C@@H]2C(C(=O)c3cnccn3)=NN[C@@H]2C1=O	JMJD2A Tudor inh 45µM (no result: G9a inh)
CCc1cccc(C)c1NS(=O)(=O)c1ccc2c(c1)NC(=O)C(C)C(=O)N2 (stereo not given)	none (no result: L3MBTL1 inh, Sfp inh)
COc1ccc(NCc2ccccc2[N+](=O)[O-])cc1OC	HP1b chromo inh inconclusive, G9a inh 11µM, L3MBTL1 inh inconclusive, JMJD2A Tudor inh 50µM, BAZ2B inh 50µM
COc1ccccc1C1=Nn2c(nnc2-c2ccccc2O)SC1	none (no result: HP1b chromo inh, G9a inh, L3MBTL1 inh, BAZ2B inh)
COc1ccccc1C(=O)NN1C(=O)/C(=C/c2cccn2C)SC1=S	BAZ2B inh 8.91µM (no result: HP1b chromo inh, G9a inh, JMJD2A Tudor inh)
Cc1nc(NS(=O)(=O)c2ccccc2)sc1C(=O)NNS(=O)(=O)c1ccccc1	G9a inh 50.1µM (no result: L3MBTL1 inh)
COc1cc(NC(=O)CCS(=O)(=O)c2ccc3c(c2)CC(=O)N3C)cc(OC)c1OC	none (no result: L3MBTL1 inh, Sfp inh)
O=C(C1CCCN(C2CC(=O)N(c3ccc(Cl)cc3)C2=O)C1)N1CCCC1 (stereo not given)	G9a inh 79.4µM (no result: L3MBTL1 inh)
Cc1ccc(N2C(N)=C(C#N)C(c3cc(CN4CCOCC4)cs3)C3=C2CC(C)(C)CC3=O)cc1 (stereo not given)	G9a inh 50µM (no result: L3MBTL1 inh)

Screens deposited in PubChem by National Center for Advancing Translational Sciences (NCATS).
